Laboratory results from PubChem BioAssay AID492949 (National Center for Advancing Translational Sciences (NCATS), 2010).
Inconclusive results are not listed. A call without a number means that no potency is given here. Active and inactive are the calls of the source. Calls come from the whole dose curve; as a rule, active = well fitted activation curve with a large enough effect; inconclusive = small, poorly fitted or top-dose-only effect; inactive = no such curve, though single readings can be large or run the other way.

molecular target: Relaxin receptor 1 (Homo sapiens) (UniProt Q9HBX9); test: qHTS Assay for Agonists of the Relaxin Receptor RXFP1: THP1 Hit Validation; conditions: THP1-RXFP1 cells, cAMP TR-FRET, 30 min; series mostly up to 115 µM; note: nearly all actives have a fitted effect of over 60% in size
From the text: The relaxin hormone is involved in the variety of biological functions in normal tissues and diseases. The role of relaxin is well-established in female reproduction and parturition, mammary gland and endometrial development, maintenance of myometrial quiescence during pregnancy. Relaxin signaling through its G protein-coupled receptor (GPCR) RXFP1 results in ECM remodeling through regulation of collagen deposition, cell invasiveness, proliferation and overall tissue homeostasis. […] Recombinant human relaxin (rhRlx) is currently being tested in clinical trials as a protective agent in congestive heart failure, in treating severe preeclampsia, and as an anti-fibrotic agent in systemic sclerosis.
Upon relaxin binding RXFP1 activation leads to the activation of adenylate cyclase (AC) via Gs. cAMP will activate PKA, which phosphorylates many signaling proteins. Thus, detection of cAMP increase is an easy and reliable indication of relaxin receptor activation. To screen for agonists of the relaxin receptor, a THP1 cell line stably transfected with RXFP1 was used. RXFP1 activation was assayed by changes in cAMP levels as detected with a time-resolved fluorescence energy transfer (TR-FRET) cAMP detection kit.
NIH Chemical Genomics Center [NCGC]
NIH Molecular Libraries Probe Production Centers Network [MLPCN]
Assay Submitter (PI): Alexander Agoulnik
NCGC Assay Protocol Summary:
This is a cell-based assay for cAMP second messenger response to screen for agonists of the RXFP1 receptor. The assay was conducted in the presence of a PDE4 inhibitor (Ro 20174). The cells were lysed and the cAMP levels were measured with a TR-FRET cAMP kit. Presence of cAMP in the cell lysate disrupts binding between the cryptate-labeled anti-cAMP and d2-labeled cAMP pair, leading to a decrease in the TR-FRET signal. Data were normalized to the controls for basal activity (buffer only) and 100% activity (29 nM porcine relaxin). The EC50 values were determined from concentration-response data modeled with the standard Hill equation
1536-well assay protocol for the THP1 RXFP1 cAMP assay:
(1) Add 3 ul THP1 RXFP1 cell culture. 2000 cells/well in DMEM/F12, 10% FBS, 1x Pen/Strep (dispensed offline with MultiDrop Combi).
(3) Add 23 nl compounds in DMSO solution. Final concentration was 0.5 - 58 uM.
(4) Incubate 30 min at 37C, 5% CO2.
(5) Add 1 ul cAMP-d2 in lysis buffer (HTRF cAMP HiRange kit, CisBio).
(6) Add 1 ul anti-cAMP antibody-cryptate in lysis buffer (HTRF cAMP HiRange kit, CisBio).
(7) Incubate 30 min at room temperature.
(6) Detect the assay plate in a ViewLux plate reader (PerkinElmer) with Ex=320 nm, Em1=615 nm and Em2=665 nm.
Keywords: relaxin, RXFP1, RXFP2, G-protein coupled receptor, cAMP, agonist, high throughput screening, MLSMR, MLSCN, NIH Roadmap, qHTS and NCGC
Potency is the fitted concentration of half-maximal effect.

Relaxin receptor 1 (Homo sapiens), sequence (Q9HBX9 whole entry, looked up): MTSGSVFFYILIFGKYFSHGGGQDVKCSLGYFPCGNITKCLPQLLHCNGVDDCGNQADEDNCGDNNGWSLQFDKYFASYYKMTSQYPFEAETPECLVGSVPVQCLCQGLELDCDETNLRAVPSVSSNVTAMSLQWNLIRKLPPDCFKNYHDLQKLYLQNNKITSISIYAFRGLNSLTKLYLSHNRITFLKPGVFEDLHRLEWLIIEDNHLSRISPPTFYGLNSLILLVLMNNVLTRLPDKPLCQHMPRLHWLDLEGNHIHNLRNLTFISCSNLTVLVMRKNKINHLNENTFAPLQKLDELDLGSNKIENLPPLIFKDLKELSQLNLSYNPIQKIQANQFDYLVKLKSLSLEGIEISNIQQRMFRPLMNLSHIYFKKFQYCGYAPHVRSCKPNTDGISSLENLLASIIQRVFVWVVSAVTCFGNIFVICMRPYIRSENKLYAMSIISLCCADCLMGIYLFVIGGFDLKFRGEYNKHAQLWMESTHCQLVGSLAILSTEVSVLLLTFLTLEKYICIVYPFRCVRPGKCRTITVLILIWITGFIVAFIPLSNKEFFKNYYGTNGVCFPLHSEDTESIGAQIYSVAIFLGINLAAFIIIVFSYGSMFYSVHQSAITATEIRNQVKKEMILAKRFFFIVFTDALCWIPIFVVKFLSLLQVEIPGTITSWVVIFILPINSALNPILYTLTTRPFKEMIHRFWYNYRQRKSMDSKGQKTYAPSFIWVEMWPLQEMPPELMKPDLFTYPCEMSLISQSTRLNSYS

Question: For `CCc1cc2c(=O)nc3n(c2s1)Cc1ccccc1/C3=C(/O)c1cccc([N+](=O)[O-])c1`, which Potency is on record?
Answer: 0.87 µM (active)

Question: Which Potency does the source give for `Cn1c(=O)c2sccc2n2c(CCCC(=O)NCc3ccco3)nnc12` here?
Answer: 34.6 µM (active)

Question: How did the Potency turn out when `CC(C)n1cnc2c(N(C)c3cccc(Cl)c3)nc(N(CCO)CCO)nc21` was run?
Answer: inactive

Question: Which Potency does the source give for `C=CCOc1c(Cl)cc(CNc2ccc(N(C)C)cc2)cc1OC` here?
Answer: inactive

Question: For `CCc1ccc(-c2nc3ccc(Br)cc3c(C(=O)O)c2C)s1`, which Potency is on record?
Answer: 6.15 µM (active)

Question: How did the Potency turn out when `CN1C(=O)c2ccc(C(=O)Nc3ccc(Br)cn3)cc2C1=O` was run?
Answer: 21.8 µM (active)

Question: How did the Potency turn out when `S=c1nc[nH]c2c1[nH]c1ccc(Cl)cc12` was run?
Answer: 1.55 µM (active)

Question: With `Cc1cccn2c(=O)c(/C=C3\SC(=S)NC3=O)c(NCCCN3CCOCC3)nc12` as the molecule, how does the Potency read?
Answer: 4.88 µM (active)

Question: With `O=C(Nc1ccccc1C(=O)NCc1ccco1)c1ccco1` as the molecule, how does the Potency read?
Answer: inactive

Question: `CN(C)c1ccc(NC(=O)C2C3C=CC(C3)C2C(=O)O)cc1` (stereo not given) was tested. Which Potency did it give?
Answer: inactive

Question: With `O=C(Nc1ccccc1C(=O)N1CCCCC1)c1ccco1` as the molecule, how does the Potency read?
Answer: inactive

Question: `O=C(Nc1ccccc1C(=O)N1CCN(c2ccccc2)CC1)c1ccco1` was tested. Which Potency did it give?
Answer: inactive

Question: With `Cc1cc(C)c(NC(=O)CS(=O)CC(=O)Nc2ccc(F)cc2F)c(C)c1` (stereo not given) as the molecule, how does the Potency read?
Answer: inactive

Question: `Cc1cc(Br)c2nc3c(c(C(=O)O)c2c1)CCCCC3` was tested. Which Potency did it give?
Answer: 3.08 µM (active)

Question: Which Potency does the source give for `Cc1cc2nc3ccc(=[N+](C)C)cc-3sc2cc1N` here?
Answer: inactive

Question: How did the Potency turn out when `COC(=O)c1sc(N2C(=O)C(O)=C(C(=O)c3ccc(C)o3)C2c2ccc(F)cc2)nc1C` (stereo not given) was run?
Answer: 2.75 µM (active)

Question: Which Potency does the source give for `CC(=O)c1c(C)[nH]c(C(=O)OCc2cc(=O)n3cc(Br)ccc3n2)c1C` here?
Answer: 8.68 µM (active)

Question: For `CCn1c(=O)c2cc(C(=O)Nc3cccc(C(C)=O)c3)sc2c2ccccc21`, which Potency is on record?
Answer: inactive

Question: How did the Potency turn out when `NS(=O)(=O)c1ccc(CCNC(=O)C2CCN(c3ncnc4c3nc3n4CCCCC3)CC2)cc1` was run?
Answer: 27.5 µM (active)

Question: How did the Potency turn out when `O=C(O)CSc1ccnc2cc(Cl)ccc12` was run?
Answer: 21.8 µM (active)

Question: With `O=C(Nc1ccccc1C(=O)Nc1ccccc1)c1ccco1` as the molecule, how does the Potency read?
Answer: inactive

Question: Which Potency does the source give for `CN(C)c1ccc(C(=S)N2CCN(S(=O)(=O)c3ccccc3)CC2)cc1` here?
Answer: inactive

Question: With `Cc1ccc(-n2nnc3c(=O)n(CC(=O)NCC4CCCO4)cnc32)cc1` (stereo not given) as the molecule, how does the Potency read?
Answer: 15.5 µM (active)

Question: With `Cc1cccc2cc(C#N)c(SCC(=O)NCc3cccs3)nc12` as the molecule, how does the Potency read?
Answer: 19.4 µM (active)

Question: Which Potency does the source give for `O=C(Nc1ccccc1C(=O)NCc1ccccc1)c1ccco1` here?
Answer: inactive

Question: Which Potency does the source give for `Cc1ccc(-c2ccc3nnc(SCC(=O)NCC4CCCO4)n3n2)cc1` (stereo not given) here?
Answer: inactive

Question: How did the Potency turn out when `O=C(Nc1cc(S(=O)(=O)N2CCOCC2)ccc1N1CCOCC1)c1cn2ccccc2n1` was run?
Answer: 8.7 µM (active)

Question: How did the Potency turn out when `O=C(O)c1ccc(CN2C(=O)c3ccc(C(=O)O)cc3C2=O)cc1` was run?
Answer: inactive

Question: For `O=C(O)CCSc1ccc2ccccc2n1`, which Potency is on record?
Answer: 19.4 µM (active)

Question: `CC(C)c1ccccc1NC(=O)c1ccccc1NC(=O)C1CCCCC1` was tested. Which Potency did it give?
Answer: inactive

Question: `COC(=O)c1c(N2C(=O)CC(Sc3ncccc3C(=O)O)C2=O)sc(C)c1C` (stereo not given) was tested. Which Potency did it give?
Answer: inactive

Question: How did the Potency turn out when `CC(C)C(=O)Nc1ccc(Nc2ccccc2)cc1` was run?
Answer: inactive

Question: With `Cn1c(=O)c(C(=O)COc2ccc(C#N)cc2)c(N)n(Cc2ccccc2)c1=O` as the molecule, how does the Potency read?
Answer: 8.7 µM (active)

Question: For `O=C(Nc1ccccc1C(=O)N1CCOCC1)c1ccco1`, which Potency is on record?
Answer: inactive

Question: How did the Potency turn out when `O=c1oc2cc(O)c(Cl)cc2c2ccccc12` was run?
Answer: 8.68 µM (active)

Question: How did the Potency turn out when `CCN(CC)c1ccc(S(=O)(=O)N2CCOCC2)cc1NC(=O)CSc1nncn1C` was run?
Answer: 15.4 µM (active)

Question: For `CC1C/C(=N\NC(N)=S)c2cc(Cl)ccc2S1` (stereo not given), which Potency is on record?
Answer: inactive

Question: `CCS(=O)(=O)Nc1cccc(-c2ccc3nnc(-c4cccnc4)n3n2)c1` was tested. Which Potency did it give?
Answer: 27.5 µM (active)

Question: For `CCN(CC)C(=O)c1cc(Cl)ccc1NC(=O)c1ccco1`, which Potency is on record?
Answer: inactive

Question: Which Potency does the source give for `Nc1ncnc2c1ncn2C1OC(CO)C(O)C1O` (stereo not given) here?
Answer: inactive
